For four compounds, outcome and AC50 results are on record in PubChem BioAssay (EPA / NIEHS).

Active and inactive are the calls of the source. Rule for the calls: active = hit-call score of the fitted dose curve at least 0.9, where 1 is the maximum; inactive = score below 0.9.

A short description of assay [1]: ATG_GLI_CIS: Attagene CIS-FACTORIAL HepG2 Assay for human Zinc Finger Protein GLI1 (AID 2282945). The settings on record: HepG2, Attagene cis-factorial reporter mRNA, GLI element; actives raise or lower the signal. The gist of the method: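 Bidirectional curve fits relative to DMSO, using reporter mRNA levels from RT-PCR plus capillary electrophoresis. Cells were HepG2 transiently carrying cis-regulated reporter constructs, harvested 24 h after dosing.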

Assay [2] addresses Bile acid receptor (Homo sapiens) (UniProt Q96RI1). The experiment in a line: ATG_IR1_CIS: Attagene CIS-FACTORIAL HepG2 Assay for human Nuclear Receptor Subfamily 1 Group H Member 4 (NR1H4), IR1 submotif (AID 2282946). The conditions noted are these: IR1 reporter transcription, actives raise or lower the signal. The method, boiled down:
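HepG2 cells transiently transfected with multiplexed cis-element reporter units read endogenous transcription factor activity. After 24 h compound exposure, reporter mRNA was quantified by RT-PCR, fluorescent labelling, HpaI digestion and capillary electrophoresis; bidirectional fitting versus DMSO baseline.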

Assay [3] in a line: ATG_GRE_CIS: Attagene CIS-FACTORIAL HepG2 Assay for human Glucocorticoid Response Elements (GRE) (AID 2282947). The settings on record: HepG2 GRE cis-reporter, Attagene multiplex mRNA; actives raise or lower the signal. The method, boiled down: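 Reporter transcripts read by RT-PCR with capillary electrophoresis fluorescence after a 24 h chemical exposure of HepG2 cells transiently transfected with multiple cis-element reporter units. Gain or loss fitted against DMSO.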

Assay [4] in a line: ATG_ISRE_CIS: Attagene CIS-FACTORIAL HepG2 Assay for human Interferon Regulatory Factor 1 (IRF1) binding to an Interferon-Stimulated Response Element (ISRE) (AID 2282948). The conditions noted are these: HepG2 ISRE cis-reporter (Attagene), mRNA transcription readout; actives raise or lower the signal. The method, boiled down:
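Endogenous transcription factor activity read as reporter transcript abundance via RT-PCR and capillary electrophoresis. HepG2 cells transiently transfected, 24 h chemical exposure. Gain or loss fitted against DMSO baseline.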

Assay [5] can be described thus: ATG_M_32_CIS: Attagene CIS-FACTORIAL HepG2 Assay for M32 Transcription Factor (Internal Marker) (AID 2282949).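 Note: background control marker of the multiplexed CIS panel rather than a real target.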 The settings on record: HepG2 Attagene cis-factorial M32 reporter, mRNA; actives raise or lower the signal. The method, boiled down:
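HepG2 transfectants (cis-regulated reporter transcription units) dosed 24 h. Reporter mRNA by RT-PCR plus CE, analysed as gain or loss relative to DMSO.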

Assay [6] in a line: ATG_M_06_CIS: Attagene CIS-FACTORIAL HepG2 Assay for M06 Transcription Factor (Internal Marker) (AID 2282950). The settings on record: HepG2 Attagene CIS-FACTORIAL M06 internal marker reporter; actives raise or lower the signal. The method, boiled down:
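Read-out is fluorescence of labelled reporter cDNA fragments resolved by capillary electrophoresis after RT-PCR. Cells: HepG2 carrying transfected cis-promoter reporter units, treated 24 h. Gain or loss of signal fitted relative to DMSO.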

Assay [7] deals with Hepatocyte nuclear factor 6 (Homo sapiens) (UniProt Q9UBC0). The experiment in a line: ATG_HNF6_CIS: Attagene CIS-FACTORIAL HepG2 Assay for human Hepatocyte Nuclear Factor 6 (HNF6) (AID 2282952). The settings on record: HepG2 Attagene cis-factorial HNF6 reporter transcription; actives raise or lower the signal. The gist of the method: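 Endogenous transcription factor activity in human HepG2 liver cells was captured through cis-regulated reporter constructs. After 24 h treatment, reporter mRNA was measured by RT-PCR with capillary electrophoresis, and activity was fitted in both directions relative to DMSO.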
Sequence of Hepatocyte nuclear factor 6 (Homo sapiens) (Q9UBC0 whole entry, looked up): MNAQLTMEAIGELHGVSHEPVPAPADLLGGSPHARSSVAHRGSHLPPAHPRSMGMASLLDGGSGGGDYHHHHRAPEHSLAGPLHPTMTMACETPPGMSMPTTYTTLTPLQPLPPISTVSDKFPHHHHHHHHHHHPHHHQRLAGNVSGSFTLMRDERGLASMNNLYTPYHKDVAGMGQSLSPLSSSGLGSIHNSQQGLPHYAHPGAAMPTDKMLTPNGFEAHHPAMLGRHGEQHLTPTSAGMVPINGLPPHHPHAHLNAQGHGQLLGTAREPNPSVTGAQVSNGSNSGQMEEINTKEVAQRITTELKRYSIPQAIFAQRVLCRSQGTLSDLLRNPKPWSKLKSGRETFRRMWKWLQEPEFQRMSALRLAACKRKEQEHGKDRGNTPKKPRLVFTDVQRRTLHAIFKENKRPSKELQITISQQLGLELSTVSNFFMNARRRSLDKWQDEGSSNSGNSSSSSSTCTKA

Assay [8] deals with Heat shock factor protein 1 (Homo sapiens) (UniProt Q00613). The experiment in a line: ATG_HSE_CIS: Attagene CIS-FACTORIAL HepG2 Assay for human Heat Shock Transcription Factor 1 (HSE) (AID 2282953). The settings on record: HepG2 HSE cis-reporter, Attagene RNA transcription; actives raise or lower the signal. The method, boiled down: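 HepG2, transient MRTU transfection, cis-promoter reporters (endogenous TF activity). 24 h compound. RNA → oligo(dT) RT → PCR → 6-FAM primer extension → HpaI cut → CE. Bidirectional fit vs DMSO.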
Sequence of Heat shock factor protein 1 (Homo sapiens) (Q00613 whole entry, looked up): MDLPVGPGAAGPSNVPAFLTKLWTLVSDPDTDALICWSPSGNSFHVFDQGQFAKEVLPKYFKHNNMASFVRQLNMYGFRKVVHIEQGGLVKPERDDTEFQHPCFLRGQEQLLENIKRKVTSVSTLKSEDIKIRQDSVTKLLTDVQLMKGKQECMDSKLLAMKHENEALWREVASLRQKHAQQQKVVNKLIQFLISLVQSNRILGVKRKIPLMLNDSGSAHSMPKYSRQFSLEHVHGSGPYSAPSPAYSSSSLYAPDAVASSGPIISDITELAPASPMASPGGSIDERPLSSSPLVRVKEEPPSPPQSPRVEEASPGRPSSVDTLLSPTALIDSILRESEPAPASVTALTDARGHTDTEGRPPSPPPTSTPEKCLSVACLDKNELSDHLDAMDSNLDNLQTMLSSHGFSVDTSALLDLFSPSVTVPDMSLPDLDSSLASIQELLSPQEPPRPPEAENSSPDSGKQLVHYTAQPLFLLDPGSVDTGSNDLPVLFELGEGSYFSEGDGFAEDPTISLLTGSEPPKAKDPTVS

Assay [9] in a line: ATG_MRE_CIS: Attagene CIS-FACTORIAL HepG2 Assay for human Metal Responsive Element (MRE) (AID 2282954). The conditions noted are these: HepG2 MRE cis-reporter transcription, Attagene multiplex; actives raise or lower the signal. The gist of the method:
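Endogenous MRE-dependent transcription read as reporter mRNA in transiently transfected human HepG2 cells at 24 h. RNA reverse-transcribed, PCR-amplified, labelled and resolved by capillary electrophoresis; gain or loss relative to DMSO.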

Assay [10] can be described thus: ATG_PBREM_CIS: Attagene CIS-FACTORIAL HepG2 Assay for human Phenobarbital-responsive Enhancer Module (PBREM) (AID 2282955). The settings on record: HepG2 PBREM cis-reporter, Attagene multiplexed transcription; actives raise or lower the signal. The gist of the method:
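HepG2 cells transiently transfected with multiple cis-regulated reporter units measure endogenous transcription factor activity; 24 h compound exposure. Reporter mRNA quantified by RT-PCR, fluorescent labelling, HpaI digestion and capillary electrophoresis; bidirectional fit versus DMSO.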

Assay [11] can be described thus: ATG_PXRE_CIS: Attagene CIS-FACTORIAL HepG2 Assay for human Pregnane X Receptor Element (PXRE) (AID 2282957). The conditions noted are these: HepG2 Attagene CIS-FACTORIAL PXRE reporter, mRNA; actives raise or lower the signal. The gist of the method: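 Endogenous transcription factor activity in HepG2 was gauged through induction of reporter mRNA driven by a cis-regulating promoter element, sampled 24 h post-treatment. Activity was fitted in both directions against DMSO negative control.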

A short description of assay [12]: ATG_PPRE_CIS: Attagene CIS-FACTORIAL HepG2 Assay for human Peroxisome Proliferator-activated Response Element (PPRE) (AID 2282958). The conditions noted are these: HepG2 PPRE cis-element reporter, Attagene transcription factor profiling; actives raise or lower the signal. The gist of the method: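 HepG2 cells are transiently transfected with multiplexed cis-promoter reporter units to report endogenous PPAR activity. After 24 h dosing, reporter mRNA is read by RT-PCR and capillary electrophoresis. Fitting is bidirectional against DMSO.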

Assay [13] can be described thus: ATG_RORE_CIS: Attagene CIS-FACTORIAL HepG2 Assay for human RAR-related Orphan Receptor Element (RORE) (AID 2282959). The conditions noted are these: HepG2 Attagene cis-factorial RORE reporter, mRNA; actives raise or lower the signal. The gist of the method: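 HepG2 cells carrying transiently transfected cis-regulated reporter units; RORE-driven reporter mRNA quantified 24 h post-dosing by RT-PCR, 6-FAM primer extension, HpaI digestion and capillary electrophoresis. Bidirectional fit versus DMSO.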

Assay [14] in a line: ATG_Sox_CIS: Attagene CIS-FACTORIAL HepG2 Assay for human SRY-box transcription factor (SOX) (AID 2282960). The conditions noted are these: HepG2 Attagene cis-factorial SOX reporter, mRNA; actives raise or lower the signal. The method, boiled down:
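HepG2 cells transiently transfected with multiple cis-regulated reporter units, then dosed for 24 h. Reporter mRNA quantified by RT-PCR, fluorescent labelling, HpaI digestion and capillary electrophoresis; bidirectional fit versus DMSO.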

In assay [15] the target is Transcription factor Sp1 (Homo sapiens) (UniProt P08047). The experiment in a line: ATG_Sp1_CIS: Attagene CIS-FACTORIAL HepG2 Assay for human Specificity Protein 1 (Sp1) (AID 2282961). The conditions noted are these: HepG2 Sp1 cis-reporter transcription, actives raise or lower the signal. The gist of the method: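 HepG2 cells transiently transfected with multiplexed cis-regulated reporter constructs, chemical exposure 24 h. Reporter mRNA quantified by RT-PCR with capillary electrophoresis; bidirectional fit relative to DMSO.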
Sequence of Transcription factor Sp1 (Homo sapiens) (P08047 whole entry, looked up): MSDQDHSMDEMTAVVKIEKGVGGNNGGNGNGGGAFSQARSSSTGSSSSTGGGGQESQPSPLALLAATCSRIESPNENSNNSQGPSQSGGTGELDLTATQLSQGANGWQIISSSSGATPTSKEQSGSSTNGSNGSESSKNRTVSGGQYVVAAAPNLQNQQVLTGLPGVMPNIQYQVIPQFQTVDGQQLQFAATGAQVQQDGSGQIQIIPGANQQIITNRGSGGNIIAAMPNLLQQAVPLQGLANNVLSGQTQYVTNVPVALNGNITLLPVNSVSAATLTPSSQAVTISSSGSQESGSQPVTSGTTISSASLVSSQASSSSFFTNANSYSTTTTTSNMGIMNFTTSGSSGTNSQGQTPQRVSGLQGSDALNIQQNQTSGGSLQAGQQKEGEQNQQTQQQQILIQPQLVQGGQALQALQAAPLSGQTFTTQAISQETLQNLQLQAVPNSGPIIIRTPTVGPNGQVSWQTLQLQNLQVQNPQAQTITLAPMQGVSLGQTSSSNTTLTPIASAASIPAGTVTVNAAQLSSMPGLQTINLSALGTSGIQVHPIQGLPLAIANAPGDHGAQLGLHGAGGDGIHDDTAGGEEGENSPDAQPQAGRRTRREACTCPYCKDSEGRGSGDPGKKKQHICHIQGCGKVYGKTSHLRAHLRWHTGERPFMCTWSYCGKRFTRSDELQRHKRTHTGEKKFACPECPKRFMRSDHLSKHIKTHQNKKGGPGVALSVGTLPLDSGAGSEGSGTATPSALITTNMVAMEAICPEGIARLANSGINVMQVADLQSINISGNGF

Assay [16] is described as follows: ATG_SREBP_CIS: Attagene CIS-FACTORIAL HepG2 Assay for human Sterol Regulatory Element Binding (SREBP) (AID 2282962). The settings on record: HepG2 Attagene cis-factorial SREBP reporter, mRNA; actives raise or lower the signal. The method, boiled down: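 Endogenous SREBP activity read as cis-element-driven reporter transcript in transiently transfected HepG2, 24 h post-dosing; quantified via RT-PCR plus capillary electrophoresis of fluorescent fragments. Gain or loss of signal fitted relative to DMSO baseline.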

For assay [17], the target named is Signal transducer and activator of transcription 3 (Homo sapiens) (UniProt P40763). The experiment in a line: ATG_STAT3_CIS: Attagene CIS-FACTORIAL HepG2 Assay for human Signal Transducer and Activator of Transcription 3 (STAT3) (AID 2282963). The settings on record: HepG2, Attagene cis-factorial STAT3 reporter transcription; actives raise or lower the signal. The method, boiled down:
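Readout is reporter transcript quantified by RT-PCR and capillary electrophoresis, with 6-FAM primer extension and HpaI digestion. Total RNA is taken 24 h after dosing transiently transfected HepG2 carrying cis-regulated reporter units. Bidirectional fit against DMSO.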

The nature of assay [18]: ATG_TA_CIS: Attagene CIS-FACTORIAL HepG2 Assay for human TA Basal Promoter (AID 2282964). The settings on record: HepG2 Attagene CIS-factorial TA basal promoter reporter; actives raise or lower the signal. The gist of the method:
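Read-out: fluorescent reporter-transcript fragments resolved by capillary electrophoresis after RT-PCR and HpaI digestion. Source: HepG2 cells carrying transiently transfected multi-reporter cis constructs, treated 24 h. Endpoint fitted bidirectionally relative to DMSO.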

Assay [19] concerns the target Paired box protein Pax-6 (Homo sapiens) (UniProt P26367). The experiment in a line: ATG_Pax6_CIS: Attagene CIS-FACTORIAL HepG2 Assay for human Paired Box 6 (PAX6) (AID 2282956). The conditions noted are these: HepG2 CIS-FACTORIAL PAX6 reporter transcription, RNA readout; actives raise or lower the signal. The gist of the method: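 Read-out is reporter transcript level, measured by RT-PCR with fluorescent primer extension and capillary electrophoresis after 24 h dosing of transfected HepG2 cells. Activity in either direction fitted relative to DMSO control.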

Assay [20] has as its target Hypoxia-inducible factor 1-alpha (Homo sapiens) (UniProt Q16665). The experiment in a line: ATG_HIF1a_CIS: Attagene CIS-FACTORIAL HepG2 Assay for human Hypoxia Inducible Factor 1 (HIF1A) (AID 2282951). The settings on record: HepG2 Attagene cis-factorial HIF1a reporter transcription; actives raise or lower the signal. The gist of the method: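 HepG2 cells transiently transfected with multiple cis-regulated reporter transcription units measure endogenous transcription factor activity. After 24 h exposure, reporter mRNA is quantified by RT-PCR with 6-FAM labelling, HpaI digestion and capillary electrophoresis. Bidirectional fitting against DMSO.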

Sequence of Bile acid receptor (Homo sapiens) (Q96RI1 whole entry, looked up): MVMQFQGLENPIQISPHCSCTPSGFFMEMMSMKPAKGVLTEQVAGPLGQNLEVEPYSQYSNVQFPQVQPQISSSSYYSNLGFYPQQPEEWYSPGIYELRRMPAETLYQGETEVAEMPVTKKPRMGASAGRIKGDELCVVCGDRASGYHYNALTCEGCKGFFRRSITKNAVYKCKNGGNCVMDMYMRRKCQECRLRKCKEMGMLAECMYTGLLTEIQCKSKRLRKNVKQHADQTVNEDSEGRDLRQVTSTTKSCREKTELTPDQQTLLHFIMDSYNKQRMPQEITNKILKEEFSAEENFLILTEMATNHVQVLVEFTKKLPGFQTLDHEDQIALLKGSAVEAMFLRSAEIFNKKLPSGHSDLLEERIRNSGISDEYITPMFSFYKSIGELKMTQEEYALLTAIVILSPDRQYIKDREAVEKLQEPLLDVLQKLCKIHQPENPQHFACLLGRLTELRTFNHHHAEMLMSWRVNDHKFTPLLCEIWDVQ
Sequence of Signal transducer and activator of transcription 3 (Homo sapiens) (P40763 whole entry, looked up): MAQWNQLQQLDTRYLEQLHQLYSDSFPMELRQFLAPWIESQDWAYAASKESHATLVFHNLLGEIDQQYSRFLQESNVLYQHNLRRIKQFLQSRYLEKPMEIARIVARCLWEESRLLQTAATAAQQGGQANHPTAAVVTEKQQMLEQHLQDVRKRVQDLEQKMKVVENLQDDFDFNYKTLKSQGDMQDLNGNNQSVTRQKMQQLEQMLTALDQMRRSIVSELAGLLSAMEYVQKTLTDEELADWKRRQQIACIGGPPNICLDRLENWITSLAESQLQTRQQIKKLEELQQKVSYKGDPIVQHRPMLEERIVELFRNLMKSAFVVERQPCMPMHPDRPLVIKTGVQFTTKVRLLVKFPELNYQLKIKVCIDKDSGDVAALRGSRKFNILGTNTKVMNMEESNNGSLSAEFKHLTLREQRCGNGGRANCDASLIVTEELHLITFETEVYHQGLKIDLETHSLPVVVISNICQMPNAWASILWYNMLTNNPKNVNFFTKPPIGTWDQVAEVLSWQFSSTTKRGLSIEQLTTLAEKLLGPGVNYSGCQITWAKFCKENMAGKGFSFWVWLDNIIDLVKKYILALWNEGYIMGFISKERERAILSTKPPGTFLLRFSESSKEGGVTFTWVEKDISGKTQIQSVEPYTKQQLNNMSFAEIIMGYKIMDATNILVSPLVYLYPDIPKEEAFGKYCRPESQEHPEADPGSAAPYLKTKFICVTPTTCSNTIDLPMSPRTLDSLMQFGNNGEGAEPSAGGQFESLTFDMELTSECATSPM
Sequence of Paired box protein Pax-6 (Homo sapiens) (P26367 whole entry, looked up): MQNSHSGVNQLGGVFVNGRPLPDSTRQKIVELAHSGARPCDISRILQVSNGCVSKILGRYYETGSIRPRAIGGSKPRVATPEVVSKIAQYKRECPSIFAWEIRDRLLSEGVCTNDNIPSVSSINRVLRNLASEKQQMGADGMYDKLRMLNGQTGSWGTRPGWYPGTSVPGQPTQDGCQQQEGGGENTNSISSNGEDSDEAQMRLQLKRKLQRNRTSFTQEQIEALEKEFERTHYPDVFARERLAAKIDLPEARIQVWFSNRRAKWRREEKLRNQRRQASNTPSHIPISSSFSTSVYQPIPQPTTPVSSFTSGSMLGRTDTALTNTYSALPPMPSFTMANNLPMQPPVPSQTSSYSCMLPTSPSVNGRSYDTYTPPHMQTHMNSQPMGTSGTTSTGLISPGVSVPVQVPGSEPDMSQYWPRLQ
Sequence of Hypoxia-inducible factor 1-alpha (Homo sapiens) (Q16665 whole entry, looked up): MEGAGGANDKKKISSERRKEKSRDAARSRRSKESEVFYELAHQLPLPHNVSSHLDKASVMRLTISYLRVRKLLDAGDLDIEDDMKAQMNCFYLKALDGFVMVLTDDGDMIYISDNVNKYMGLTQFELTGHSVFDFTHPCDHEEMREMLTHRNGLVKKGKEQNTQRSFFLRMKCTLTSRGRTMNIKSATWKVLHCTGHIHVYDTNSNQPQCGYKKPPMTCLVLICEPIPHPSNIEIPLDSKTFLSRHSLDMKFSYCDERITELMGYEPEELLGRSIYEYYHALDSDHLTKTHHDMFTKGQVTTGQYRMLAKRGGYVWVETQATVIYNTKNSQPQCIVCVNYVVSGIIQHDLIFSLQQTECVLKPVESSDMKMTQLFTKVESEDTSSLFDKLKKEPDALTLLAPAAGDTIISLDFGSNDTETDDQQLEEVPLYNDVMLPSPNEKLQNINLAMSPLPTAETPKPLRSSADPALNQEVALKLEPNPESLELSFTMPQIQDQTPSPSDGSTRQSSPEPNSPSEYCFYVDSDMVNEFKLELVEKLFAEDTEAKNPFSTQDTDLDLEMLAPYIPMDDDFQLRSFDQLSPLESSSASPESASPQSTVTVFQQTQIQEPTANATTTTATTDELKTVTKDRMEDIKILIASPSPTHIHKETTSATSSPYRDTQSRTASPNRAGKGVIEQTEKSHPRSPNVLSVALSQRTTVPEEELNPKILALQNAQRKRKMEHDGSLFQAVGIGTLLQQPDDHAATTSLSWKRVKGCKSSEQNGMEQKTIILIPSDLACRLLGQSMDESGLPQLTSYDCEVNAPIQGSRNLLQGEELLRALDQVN

Broadly, the AC50 is the midpoint of the concentration-response curve, whichever way the signal moves. In the case of `O=C(O)CCC(F)(F)C(F)(F)C(F)(F)C(F)(F)C(F)(F)C(F)(F)C(F)(F)F`, the call in assay [1], in assay [2], in [3], in assay [5], in assay [6] and in [7] was inactive. Further, the compound was classed as inactive in assay [8], in assay [9], in assay [10], in assay [11], in assay [13] and in assay [14]. Besides, the call in assay [15], in assay [16] and in [17] was inactive. The AC50 is 150 µM (active) in assay [4] and 64.4 µM (active) in assay [12].
With `CCCCCCCCCCCCCC[P+](CCCC)(CCCC)CCCC`, the compound was classed as inactive in [1], in assay [2], in assay [3], in assay [4], in assay [5] and in assay [6]. Besides, the call in assay [7], in [10], in assay [11], in assay [12], in assay [13] and in [14] was inactive. For the same compound, the compound was called inactive in assay [18]. Further, the AC50 is 0.82 µM (active) in assay [8], 0.871 µM (active) in assay [9], 0.969 µM (active) in assay [15] and 1.24 µM (active) in assay [16].
Regarding `OCC(F)(F)C(F)(F)C(F)(F)C(F)(F)C(F)(F)C(F)(F)CO`, the result in [1], in assay [2], in assay [3], in [4], in [5] and in [6] was inactive. Further, the result in [7], in assay [8], in assay [9], in assay [19], in [12] and in [13] was inactive. For the same compound, the result in assay [14], in [15], in assay [16] and in [18] was inactive. The concentration at half-maximal activity (AC50) in assay [11] was 70.6 µM (active).
As for `CCn1c2ccccc2c2ccccc21`, the result in assay [1], in assay [2], in assay [4], in [5], in [6] and in assay [20] was inactive. Moreover, the outcome in [7], in assay [8], in assay [10], in assay [12], in assay [13] and in [14] was inactive. The compound was classed as inactive in [17]. Also, the AC50 in assay [9] was 73.9 µM (active); in assay [11], 26.2 µM (active); in assay [15], 167 µM (active); in [16], 153 µM (active).
